Shown are actives, neighbours in structure and some others; about 4% of the full set was active somewhere.
PAX8 reporter = inhibitors of PAX8 transcriptional activity in RMG-I cells; RMG-I TPO-luciferase reporter, SteadyGlo, 24 h; inhibition, % at 12.6 µM; actives 1.2% (n = 360,000); AID 652154;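 active means mean replicate inhibition at least 60% with every replicate also reaching 60%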;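 further: luciferase light reporting Pax8 driven TPO promoter activity; plate controls were median of neutral control wells for no effect and mitoxantrone controls for full effect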
Mdm2-MdmX inh = human Mdm2/MdmX binding inhibition. actives 3% (n = 330,000). inhibition, % at 8 µM. SaOS-2 split-luciferase Mdm2/MdmX complementation, luminescence. O15151+Q00987;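 active means inhibition of at least 50% at 8 µM in the primary screen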
Target sequence (O15151 whole entry, looked up): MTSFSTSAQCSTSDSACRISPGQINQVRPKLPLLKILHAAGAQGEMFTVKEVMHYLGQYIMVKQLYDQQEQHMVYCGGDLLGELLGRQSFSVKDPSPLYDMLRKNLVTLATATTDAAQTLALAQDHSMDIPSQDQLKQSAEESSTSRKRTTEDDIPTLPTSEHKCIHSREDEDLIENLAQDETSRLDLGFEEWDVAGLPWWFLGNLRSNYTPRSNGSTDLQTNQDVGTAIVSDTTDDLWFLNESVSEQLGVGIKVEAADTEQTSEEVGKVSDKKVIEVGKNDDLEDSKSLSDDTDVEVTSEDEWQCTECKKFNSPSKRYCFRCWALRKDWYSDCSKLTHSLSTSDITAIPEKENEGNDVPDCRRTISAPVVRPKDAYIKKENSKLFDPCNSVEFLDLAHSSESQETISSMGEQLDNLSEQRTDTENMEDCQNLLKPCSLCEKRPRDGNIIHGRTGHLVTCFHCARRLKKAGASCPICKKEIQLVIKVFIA
Target sequence (Q00987 whole entry, looked up): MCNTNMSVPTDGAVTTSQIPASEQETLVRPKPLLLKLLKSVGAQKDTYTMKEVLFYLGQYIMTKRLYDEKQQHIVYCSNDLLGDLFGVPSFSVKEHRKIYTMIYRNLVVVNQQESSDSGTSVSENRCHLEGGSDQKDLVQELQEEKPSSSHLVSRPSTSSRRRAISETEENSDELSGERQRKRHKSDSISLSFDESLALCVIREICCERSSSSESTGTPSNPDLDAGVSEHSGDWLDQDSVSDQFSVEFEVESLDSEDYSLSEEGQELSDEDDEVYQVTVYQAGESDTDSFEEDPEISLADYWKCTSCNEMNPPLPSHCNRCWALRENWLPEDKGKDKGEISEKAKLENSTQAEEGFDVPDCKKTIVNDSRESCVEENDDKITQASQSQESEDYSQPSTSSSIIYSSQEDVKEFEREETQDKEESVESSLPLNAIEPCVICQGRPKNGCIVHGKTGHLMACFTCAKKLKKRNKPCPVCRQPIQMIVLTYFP
Beta cell apopt = beta cell apoptosis inhibition; actives 0.8% (n = 300,000); protection from apoptosis, % (concentration not given with the values); INS-1E cytokine-induced death, ATP luminescence, 48 h; percent of positive-control rescue, neutral wells zero;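 active means Every replicate reaches about 75%, or at least half do and their mean reaches it too, limit read from the data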;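 further: 0% = cytokine-treated negative control wells and 100% = positive control rescue; higher means more ATP so stronger rescue from cytokine killing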
Shn3 inh set2 = Schnurri-3 reporter inhibition in Clone20 osteoblasts; Clone20 osteoblast Shn3 3'UTR firefly luciferase, 24 h; inhibition, % at 12.5 µM; AID 588674; actives 0.52% (n = 360,000);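 active means mean inhibition of at least 75% with every replicate also reaching 75%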;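 further: 0% = median of neutral control wells and 100% = pilot-screen positive control compound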
Gli-Sufu antag = blocks Gli-Sufu signaling in a luciferase reporter | Sufu-KO-LIGHT fibroblasts, Gli luciferase reporter luminescence | inhibition, % at 5 µM | actives 0.74% (n = 340,000);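 active means inhibition above about 55%, limit read from the data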;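 further: 0% = DMSO-treated cells and 100% = wells with medium but no cells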
CSC inhib = blocks cancer stem cells. cancer stem cell-like cells viability, luminescence. inhibition, % at 7.5 µM. actives 1.1% (n = 300,000); in the data active means inhibition above about 75%; tested in HMLE shEcad cells
The depositor's hits bear a star; nt = no result given.

SMILES	PAX8 reporter	Mdm2-MdmX inh	Beta cell apopt	Shn3 inh set2	Gli-Sufu antag	CSC inhib
Cc1ccc(/C=C/C(=O)c2ccccc(=O)c2O)cc1C	42	nt	23	14	-2	97*
C/C(=C\c1ccc(N)cc1)c1nc2ccccc2[nH]1	-158	-64	-1	-94	-71	2
CN1C(=O)c2cccc(NCCCCCCN3C(=O)c4ccccc4C3=O)c2C1=O	nt	20	14	88*	24	9
N#CC1=C(N)OC2=C(CC/C2=C\c2ccccc2)C1c1ccccc1 (stereo not given)	nt	41	5	-4	22	3
C[C@@H]1CN([C@@H](C)CO)C(=O)c2c(c3ccccc3n2C)-c2ccccc2CO[C@H]1CN(C)S(=O)(=O)c1cccc(F)c1	87*	nt	nt	nt	nt	nt
O=C(/C=C/c1ccco1)NCC1OCCc2ccccc21 (stereo not given)	9	-23	107*	-66	6	111*
CCc1ccc(C2CC(c3cccc(Cl)c3)n3nc(N)nc3N2)cc1 (stereo not given)	-8	10	105*	45	-12	4
COc1ccc(/C=N/OCC(=O)N2CC3(C)CC2CC(C)(C)C3)cc1 (stereo not given)	nt	3	-6	-3	3	110*
Cc1ccc(-n2c(=O)[nH]c3c(C(N)=O)nc(C(C)C)nc32)cc1	11	11	1	2	-13	1
O=C(NC1CCCc2ccccc21)c1cn2ccccc2n1 (stereo not given)	13	2	-8	-20	1	nt
C[C@@H]1CCCCO[C@H](CN(C)C(=O)Nc2ccc(C(F)(F)F)cc2)[C@H](C)CN([C@@H](C)CO)C(=O)c2cc(NC(=O)Nc3ccccc3)ccc2O1	3	nt	nt	nt	nt	nt
C[C@@H]1CCCCO[C@H](CN(C)Cc2ccc(C(F)(F)F)cc2)[C@@H](C)CN([C@@H](C)CO)C(=O)c2cc(NS(=O)(=O)c3ccc(F)cc3)ccc2O1	103*	nt	nt	nt	nt	nt
C[C@H]1CN([C@@H](C)CO)C(=O)c2cc(NS(=O)(=O)c3ccc(F)cc3)ccc2O[C@H]1CN(C)Cc1ccccc1	-8	nt	nt	nt	nt	nt
O=C(/C=C/c1ccc2c(c1)OCO2)Nc1cccnc1	-171	-101	-3	-84	-90	83*
COc1ccc(/C=N/Nc2nc3ccccc3s2)cc1O	12	nt	nt	3	-170	nt
CCOc1ccc(N=Cc2c(C)[nH]n(-c3nc4ccccc4[nH]3)c2=O)cc1	0	35	114*	5	16	118*
Cc1c(CCOC(=O)c2ccccc2)sc[n+]1CC(=O)c1ccc(Br)cc1	nt	12	6	3	-3	nt
O=C(c1ccccc1F)N1C[C@H]2[C@@H](c3ccccc31)[C@H](CO)N2C(=O)c1ccncc1	7	nt	nt	nt	nt	nt
COc1ccccc1NC(=S)N(Cc1ccco1)Cc1cc2cccc(C)c2[nH]c1=O	10	-5	-6	30	14	-1
COc1ccc(C(C#N)c2ccc(Cl)nn2)cc1 (stereo not given)	10	5	nt	0	0	6
O=C(Nc1cccc(F)c1)N1CCCCN2[C@@H](CO)[C@@H](c3ccc(C#Cc4ccccc4)cc3)[C@@H]2C1	116*	nt	nt	nt	nt	nt
COc1ccc(/C=C/C(=O)c2ccc(Cl)s2)cc1O	-62	-19	-11	-20	2	-1
Cn1nc(-c2ccccc2F)c2cc(C(=O)Nc3ccc4c(c3)OCCO4)sc21	-1	46	50	-21	23	77*
C[C@H](CO)N1C[C@H](C)[C@H](CN(C)C(=O)Nc2ccccc2)Oc2ccc(NC(=O)Nc3ccc(C(F)(F)F)cc3)cc2C1=O	74*	nt	nt	nt	nt	nt
O=c1[nH]c(-c2ccccn2)nc2sc(-c3ccccc3)cc12	89*	nt	nt	80	20	nt
C[C@@H]1CCCCO[C@@H](CN(C)C(=O)Cc2ccccc2)[C@H](C)CN([C@H](C)CO)C(=O)c2cc(NS(=O)(=O)c3ccc(Cl)cc3)ccc2O1	58	nt	nt	nt	nt	nt
Cc1cc(=O)n2[nH]c(C)c(-c3ccccc3)c2n1	nt	28	-11	-3	-2	-14
CC12CCC(C/C1=N\N=C1\NC(=O)/C(=C\c3ccc(Cl)cc3)S1)C2(C)C (stereo not given)	-35	27	6	28	-7	122*
CCC(=O)N1c2ccc(S(=O)(=O)N3CCN(c4ccc([N+](=O)[O-])cc4)CC3)cc2CC1C (stereo not given)	68*	18	92*	84	58*	8
CCS(=O)(=O)N[C@H]1CC[C@@H](CC(=O)NCc2ccccn2)O[C@H]1CO	-10	nt	nt	nt	nt	nt
